Screens deposited in PubChem BioAssay by National Center for Advancing Translational Sciences (NCATS).
Menin-MLL FL inh = menin-MLL binding inhibition, fluorescein peptide; Fluorescence polarization, fluorescein-MLL peptide displacement from menin; FP activity change, % at 61.4 µM; 290,000 tested, under 10 active; active means well fitted curve in the direction sought with a large enough effect in the polarisation, not every such curve was filed as active; inconclusive means small, poorly fitted or top-dose-only effect, or effect the other way, or a change in a side signal; inactive means no such curve, though single readings can be large or run the other way; the % refers to the polarisation; further: % of control where 0% means no effect
Epigenetic derep = epigenetic control regulation, reporter derepression. murine LDR cells, GFP reporter derepression, 30 h. Potency, µM (doses to about 53.9 µM), without a hit: at the highest dose GFP activation, usual class: activators. 280,000 compounds, 0.2% hits. AID 1865; further: potency means the concentration at half of the fitted maximal effect; % of control where 0% means no effect; nearly all actives have a fitted effect of over 60% in size
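GFP-positive cell count by laser-scanning cytometry (objects 20–120 um) after 30 h, 37 C compound exposure of murine LDR cells; reporter is CMV-GFP integrated at a silenced locus, inducible by HDAC or DNMT inhibitors.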
ClpP mod = qHTS Assay for Activators of ClpP | ATP-dependent Clp protease proteolytic subunit (Bacillus subtilis (strain 168)), P80244 | purified B. subtilis ClpP, FRET peptide cleavage, 20 min | Potency, µM (doses to about 57.5 µM), for the others: at the top dose activity change, negative = active | 340,000 compounds, 1.9% hits | AID 651965, 2013; active means well fitted falling curve with a large enough effect; inconclusive means small, poorly fitted or top-dose-only effect; inactive means no such curve, though single readings can be large or run the other way; further: potency means the concentration at half of the fitted maximal effect; the source files actives as falling curves though it sought activators and does not explain the sign; nearly all actives have a fitted effect of over 65% in size
Target sequence (P80244 whole entry, looked up): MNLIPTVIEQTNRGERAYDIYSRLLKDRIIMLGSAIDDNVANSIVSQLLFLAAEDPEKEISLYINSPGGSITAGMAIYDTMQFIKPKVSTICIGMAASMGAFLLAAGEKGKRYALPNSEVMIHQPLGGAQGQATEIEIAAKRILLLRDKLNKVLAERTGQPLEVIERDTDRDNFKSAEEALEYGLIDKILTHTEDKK
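Buffer: 100 mM Tris/HCl pH8, 100 mM KCl, 0.05% low protease BSA, 2.5% glycerol, 0.01% Tween-20. ClpP 10 microg/mL final; 20 min RT; delta FRET normalized to ADEP and DMSO controls.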
Menin-MLL TR inh = menin-MLL binding inhibition, Texas Red mutant peptide. O00255. 270,000 compounds, 0.23% hits. Menin + Texas Red MLL mutant peptide, fluorescence polarization. AID 1768. Potency, µM (highest dose often 61.6 µM), inactives show at the highest dose FP activity change, negative = inhibition, usual class: inhibitors; active means well fitted inhibition curve with a large enough effect in the polarisation, with a control signal flat, not every such curve was filed as active; inconclusive means small, poorly fitted or top-dose-only effect, or effect the other way, or a change in a side signal; inactive means no such curve, though single readings can be large or run the other way; the % refers to the polarisation; further: potency means the concentration at half of the fitted maximal effect; % of control where 0% means no effect
Target sequence (O00255 whole entry, looked up): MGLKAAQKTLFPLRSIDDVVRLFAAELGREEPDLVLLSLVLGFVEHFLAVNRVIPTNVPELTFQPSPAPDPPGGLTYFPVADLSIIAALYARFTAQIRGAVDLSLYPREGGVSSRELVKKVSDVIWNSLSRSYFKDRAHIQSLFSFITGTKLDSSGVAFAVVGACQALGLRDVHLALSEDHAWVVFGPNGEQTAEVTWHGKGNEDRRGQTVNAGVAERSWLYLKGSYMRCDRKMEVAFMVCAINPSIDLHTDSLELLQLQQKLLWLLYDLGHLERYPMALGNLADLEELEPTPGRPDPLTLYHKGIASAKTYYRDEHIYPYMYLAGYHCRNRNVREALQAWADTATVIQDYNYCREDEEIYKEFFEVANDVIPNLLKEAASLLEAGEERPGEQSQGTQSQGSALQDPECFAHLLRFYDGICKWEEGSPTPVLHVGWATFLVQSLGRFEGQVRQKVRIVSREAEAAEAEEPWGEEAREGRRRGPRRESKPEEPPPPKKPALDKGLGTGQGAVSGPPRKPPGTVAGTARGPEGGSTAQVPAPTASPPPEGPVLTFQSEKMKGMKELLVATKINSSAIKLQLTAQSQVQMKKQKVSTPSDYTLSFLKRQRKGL
CXXC DNA block = blocks binding of human MLL CXXC domain to DNA; MLL-CXXC / FITC-HOXA9 DNA fluorescence polarization; AID 2662; Potency, µM (highest dose often 115 µM), inactives show at the highest dose activity change, negative = inhibition, actives largely listed as inhibitors; 290,000 compounds, 0.037% hits; Q03164; active means well fitted inhibition curve with a large enough effect in the polarisation, with a control signal flat, not every such curve was filed as active; inconclusive means small, poorly fitted or top-dose-only effect, or effect the other way, or a change in a side signal; inactive means no such curve, though single readings can be large or run the other way; the % refers to the polarisation; further: potency means the concentration at half of the fitted maximal effect
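Fluorescence polarization: 7 uM MLL-CXXC (stock) preincubated 5 min with compounds, then 50 nM fluorescein-HOX-A9 DNA (stock) added; 30 min ambient. Buffer 50 mM Tris-HCl pH 7.5, 50 mM NaCl, 1 mM DTT, 0.05% BSA.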
PINK1 expr mod = modulators of PINK1 expression; 410,000 compounds, 0.2% hits; PINK1 immunofluorescence, high-content cytometry, 24 h; AID 624263; Potency, µM (top dose mostly 76.6 µM), for inactives: at the highest dose activation (PINK1 increase), most hits filed as activators; active means well fitted activation curve with a large enough effect; inconclusive means small, poorly fitted or top-dose-only effect; cell line not stated here; further: potency means the concentration at half of the fitted maximal effect; % of control where 0% means no effect; nearly all actives have a fitted effect of over 65% in size
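Fluorescence from anti-PINK1 antibody, together with nuclear and cell stains, was scanned on a laser-scanning cytometer. Before staining, stable-line cells were incubated 24 hours with compounds at 5 concentrations; primary antibody 12 h at 10 degrees C.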
ClpP inh valid = validation of B. subtilis ClpP protease hits (inhibitors). shares compounds with ClpP mod. purified B. subtilis ClpP, FRET-FV substrate cleavage, 20 min. Potency, µM (highest dose often 57.5 µM), without a hit: at the top dose activity change, negative = inhibition, usual class: inhibitors. 470 compounds, 40% hits; further: potency means the concentration at half of the fitted maximal effect; on the % scale 0 is the no-effect control and ±100 the full control effect; nearly all actives have a fitted effect of over 70% in size
* hit, by the source's call; ? = inconclusive; · = no result shown; [ ] = another dose, or the depositor's remark. The list is not random: actives were taken first. Their share in the collection is about 1.9%. Unless noted, the call rests on the fitted dose curve; in most records, active means well fitted curve in the direction sought with a large enough effect; inconclusive means small, poorly fitted or top-dose-only effect, or another doubt; inactive means no such curve, though single readings can be large; an effect the other way counts as inactive or inconclusive.

SMILES	Menin-MLL FL inh	Epigenetic derep	ClpP mod	Menin-MLL TR inh	CXXC DNA block	PINK1 expr mod	ClpP inh valid
N#Cc1c(-c2ccc(F)cc2)cc(-c2cccnc2)nc1N	2	1%	?	4%	5%	16%	·
COc1ccccc1NC(=O)Cn1cnc2c(cnn2-c2ccc(C)c(C)c2)c1=O	14	15%	36%	12%	-9%	?	-30%
O=C(O)COc1ccccc1-c1ccccc1	3	0%	1%	·	8%	0%	·
CC(NC(=O)c1cc(-c2ccc3c(c2)OCO3)nc2ccccc12)C(C)(C)C (stereo unspecified)	2	1%	40%	5%	3%	13%	24µM*
COc1ccc(NCc2cc3cc4c(cc3n(CC(=O)Nc3ccc(C)c(C)c3)c2=O)OCO4)cc1	·	-3%	60%	·	·	?	?
COCC(=O)N(Cc1cc2ccc(C)cc2[nH]c1=O)c1ccc(OC)cc1	4	-1%	?	3%	-3%	-2%[38.3 µM]	·
COc1ccc(/C=C/C(=O)NCC2Cc3cc(Cl)cc(-c4ncccn4)c3O2)cc1 (stereo unspecified)	·	·	·	·	·	1%	·
Nc1ccccc1-c1ccc(Cl)cc1	·	·	-1%	·	·	2%	·
Cc1ccc(C)c(N(CC(=O)Nc2ccc(-c3nc4ccc(C)cc4s3)cc2)S(C)(=O)=O)c1	8	12%	10µM*	-17%	11%	?	31µM*
Cc1oc(-c2ccccc2NC(=O)C2CCCO2)nc1CNC(=O)c1cc(F)c(F)cc1F (stereo unspecified)	·	·	·	·	·	2%	·
CCN(CC)Cc1c(C(=O)N/N=C/c2ccc(OCc3ccccc3C)cc2)nnn1-c1nonc1N	-7	·	-5%	18%	6%	1%	·
CCOC(=O)N1CCN(c2ncnc3c2[nH]c2ccc(F)cc23)CC1	2	-1%	?	-19%	-4%	3%	·
CCN1CCN(c2cc(C)c3cc(NC(=S)N(C)Cc4ccccc4)ccc3n2)CC1	2	·	34%	0%	3%	3%	16%
CSc1ccc(CCNC(=O)c2cc(C)nc3c2c(C)nn3-c2ccccc2)cc1	·	3%	67%	·	·	1%	17µM*
Cc1ccn2c(Nc3ccc4c(c3)OCO4)c(-c3ccc(Cl)cc3)nc2c1	·	4%	4µM*	·	·	2%	-22%
CCCC(=O)Nc1cc(-c2nc3ncccc3o2)ccc1C	0	-1%	3.2µM*	-10%	-3%	1%	24µM*
COc1ccc(-c2cc(C(F)(F)F)nc(-n3cc(Cl)cn3)n2)cc1	14	-1%	4µM*	-1%	-1%	5%	22µM*
CCn1nc(-c2ccccc2C)nc2c(=O)n(C)c(=O)nc1-2	·	·	-2%	·	·	-1%	·
O=c1[nH]c2ccccc2c2nc3ccccn3c12	-3	1%	?	?	-17%	-4%	·
Cc1ccc(Nc2nc3nonc3nc2Nc2cccc(C(F)(F)F)c2)cc1Cl	·	-3%	-3%	·	·	?	·
CC(C)COc1ccc(C(=O)Nc2cc(S(=O)(=O)N3CCOCC3)ccc2N2CCCC2)cc1	·	·	47%	·	·	1%	-11%
O=C(Nc1ccccc1)c1cccc(C(=O)Nc2ccccc2)n1	·	·	68%	·	-12%	12%	24µM*
Cc1cccc(-c2cc3nc(C)cc(N4CC(C)CC(C)C4)n3n2)c1 (stereo unspecified)	2	-1%	0.79µM*	-6%	?	?	-5%
CSc1ccc(/C=C2\C=Cc3ccccc32)cc1	·	·	0%	·	·	0%	·
COc1ccc(CN2CCC3(CC2)c2ccccc2[C@@H](NC(=O)c2ccccc2)[C@@H]3O)cc1O	·	·	·	·	·	0%	·
SMILES	Menin-MLL FL inh	Epigenetic derep	ClpP mod	Menin-MLL TR inh	CXXC DNA block	PINK1 expr mod	ClpP inh valid
COc1ccc(CCNC(=O)c2cn(C)c3ccc(S(=O)(=O)N4CCOCC4)cc3c2=O)cc1OC	·	-2%	0%	·	-15%	0%	·
Cc1ccc(-c2cc3nc(-c4ccccc4)cc(N4CCC5(CC4)OCCO5)n3n2)cc1	5	-2%	7.1µM*	2%	4%	2%	4%
Cc1ncc2c(c1CNC(=O)c1ccc3c(c1)OCO3)CCN(C(=O)c1noc3c1CCCC3)C2	·	·	·	·	·	0%	·
N#Cc1nc(Cc2ccccc2)oc1N1CCC(Cc2ccccc2)CC1	0	0%	-2%	-6%	-5%	0%	·
NC(=S)Nc1cccc2cc3ccccc3cc12	?	0%	-6%	?	5%	2%	·
O=C(CCn1nnc2ccccc21)N1CCN(c2ccccc2)CC1	6	1%	60%	3%	6%	-1%	-1%
COC(=O)c1sccc1S(=O)(=O)N1CCC(n2c(CC3CCCC3)nc3cccnc32)CC1	·	·	·	·	·	2%	·
COC(CNC(=O)c1ccc2nc3ccccc3c(=O)n2c1)OC	3	·	·	-27%	46%	2%	·
CN(C)c1ccc(C2NC(=O)c3ccccc3N2)cc1 (stereo unspecified)	-6	·	38%	-8%	-9%	-1%	·
Cc1ccc(CN2CCc3nnc(C(NC(=O)c4ccoc4)C(C)C)n3CC2)cc1C (stereo unspecified)	·	·	·	·	·	0%	·
c1cncc(C2Nc3ccccc3-c3nc4ccccc4n32)c1 (stereo unspecified)	0	0%	3.2µM*	9%	0%	-6%[38.3 µM]	27µM*
COc1ccc(C(=O)Nc2ccc(N3CCOCC3)cc2)cc1S(=O)(=O)NC1CCCC1	0	-2%	8.9µM*	3%	2%	4%	-1%
COc1ccc(C(=O)Nc2ccccc2-c2nnn(CC(=O)NCc3ccco3)n2)cc1	0	16%	36%	12%	1%	7%	?
O=S(=O)(c1ccc2c(Cl)cccc2c1)N1CCN(c2nc(-c3cccs3)nc3ccccc23)CC1	·	·	4.5µM*	·	·	5%	22µM*
CC(=O)Nc1ccc(Nc2nc(Nc3ccc(Cl)cc3)nc(N3CCOCC3)n2)cc1	·	·	-14%	·	·	9%	·
O=C(NC1CCCCC1)C(c1cccc2ccccc12)n1c(=O)c(-c2cc3ccccc3[nH]2)nc2ccccc21 (stereo unspecified)	·	·	41%	·	·	·	6%
O=C(O)c1ccccc1NC(c1ccccc1)c1ccc2cccnc2c1O (stereo unspecified)	·	·	150%	·	·	-1%	?
Cc1ccc(NC(=O)Cc2c(O)c3ccccc3[nH]c2=O)c(C)c1	5	0%	·	·	-17%	5%	·
CC1(C(=O)N(CC(=O)NC2CCCC2)Cc2ccco2)CC(=O)N=C2C=CC=CN21 (stereo unspecified)	5	-1%	3.2µM*	19%	-5%	5%[38.3 µM]	17µM*
